# Measurements taken from the supplement of paper PMC6555819.
# Key:
# Experiment in all cases: PBM binding z-score (relative to random genomic background probes); higher = stronger binding; sequences stand for … in GC…GCGATTGACAGCGTAGAATGAAGG
# [1] = tested on: FXR:RXRa (NR concentration 270 nM, RXRa partner concentration 90 nM)
# How it was run: (§1)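 Binding z-scores take random background probes as their reference. They come from custom Agilent 4×180K protein-binding microarrays incubated 1 h with ligand-free nuclear receptor dimers, with antibodies against each partner (one per run) detecting binding. Scanned fluorescence was regression-normalized.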
# [2] = tested on: LXRa:RXRa (NR concentration 270 nM, RXRa partner concentration 90 nM)
# How it was run: as §1
# [3] = tested on: LXRa homodimer (NR concentration 270 nM)
# How it was run: as §1
# [4] = tested on: LXRb:RXRa (NR concentration 270 nM, RXRa partner concentration 90 nM)
# How it was run: as §1
# [5] = tested on: LXRb homodimer (NR concentration 270 nM)
# How it was run: as §1
# [6] = tested on: PPARa:RXRa (NR concentration 270 nM, RXRa partner concentration 90 nM)
# How it was run: as §1
# [7] = tested on: PPARg:RXRa (NR concentration 180 nM, RXRa partner concentration 90 nM)
# How it was run: as §1
# [8] = tested on: PPARg:RXRa 270nM:90nM, anti-RXR (NR concentration 270 nM, RXRa partner concentration 90 nM)
# How it was run: as §1
# [9] = tested on: PPARg:RXRa 30nM:10nM, anti-RXR (NR concentration 30 nM, RXRa partner concentration 10 nM)
# How it was run: as §1
# [10] = tested on: PPARg:RXRa 90nM:30nM, anti-RXR (NR concentration 90 nM, RXRa partner concentration 30 nM)
# How it was run: as §1
# [11] = tested on: PPARg:RXRa DBDmut IVT, anti-RXR (DBD mutation: RXRa K156A/R161A, NR concentration 270 nM, RXRa partner concentration 90 nM)
# How it was run: as §1
# [12] = tested on: PPARg:RXRa IVT, anti-PPARg (NR concentration 270 nM, RXRa partner concentration 90 nM)
# How it was run: as §1
# [13] = tested on: PPARg DBDmut:RXRa IVT, anti-PPARg (DBD mutation: PPARg1 K132A/R137A, NR concentration 270 nM, RXRa partner concentration 90 nM)
# How it was run: as §1
# [14] = tested on: PPARg DBDmut IVT, anti-PPARg (DBD mutation: PPARg1 K132A/R137A, NR concentration 270 nM)
# How it was run: as §1
# [15] = tested on: PPARg homodimer (NR concentration 180 nM)
# How it was run: as §1
# [16] = tested on: PXR:RXRa (NR concentration 270 nM, RXRa partner concentration 90 nM)
# How it was run: as §1
# [17] = tested on: PXR homodimer (NR concentration 270 nM)
# How it was run: as §1
# [18] = tested on: RARa:RXR (NR concentration 270 nM, RXRa partner concentration 90 nM)
# How it was run: as §1
# [19] = tested on: RARa homodimer (NR concentration 270 nM)
# How it was run: as §1
# [20] = tested on: RARb:RXRa (NR concentration 270 nM, RXRa partner concentration 90 nM)
# How it was run: as §1
Sequence,PBM binding z-score [1],PBM binding z-score [2],PBM binding z-score [3],PBM binding z-score [4],PBM binding z-score [5],PBM binding z-score [6],PBM binding z-score [7],PBM binding z-score [8],PBM binding z-score [9],PBM binding z-score [10],PBM binding z-score [11],PBM binding z-score [12],PBM binding z-score [13],PBM binding z-score [14],PBM binding z-score [15],PBM binding z-score [16],PBM binding z-score [17],PBM binding z-score [18],PBM binding z-score [19],PBM binding z-score [20]
CCTTACGGGTCAAGGTTATAGCACGGGTGGTACG,5.23,3.73,0.318,2.98,0.019,5.02,4.65,4.69,2.06,3.64,1.93,3.57,0.0487,-0.257,1.58,3.2,0.367,4.01,0.705,4.13
TTTACAGGGTCAAAGGCCAGAGTACGAATGTCGA,6.76,5.85,2.22,4.87,1.18,6.03,8.6,7.65,6.04,7.79,3.26,5.18,1.93,1.36,1.8,4.41,0.247,6,1.16,4.52
GTACCAAGGTGAATAGGTCGTTAATGAGTAGGCG,0.719,0.484,-0.0766,0.302,-0.312,2.18,1.38,1.71,0.588,1.07,1.75,2.66,0.399,0.346,1.46,0.664,0.393,1.44,0.00305,1.91
CCTAGTTGGTCAAGGTCACACGCGCTATAGGTAC,4.49,3.9,2.29,3.34,0.902,4.29,3.54,3.95,1.23,3.1,2.5,3.82,0.145,0.325,2.68,4.09,2.6,4.13,1.78,4.39
TCGAGTAGGTTACCAATGGGGCATTCTGCTTTCT,0.0174,1.11,-0.471,0.975,-0.712,1.33,0.0267,1.1,0.935,0.902,3.32,2.53,-0.301,-0.867,-0.334,-0.0891,-0.788,0.363,-0.932,0.902
CCTAGTTGGTCAAGGTCGCACACGCTATAGGTAC,1.28,0.906,0.275,1.18,-0.0478,1.68,1.15,1.37,0.0592,0.958,1.4,1.87,0.308,0.288,1.55,1.57,1.04,1.69,0.482,2.43
CATACAGGGTCAGCTAGGGCAGAGTAGGGACGGC,4.71,3.1,-0.0929,2.23,0.47,4.21,3.23,3.05,0.549,1.75,1.09,2.7,1.4,-0.307,2.1,2.54,0.343,3.11,0.618,4.28
CCTAGCAGACCAGGGTCACTCAAGCATTTCGCTT,2.1,1.88,-0.131,2.25,-0.581,3.23,0.556,1.21,-0.525,0.444,-0.221,0.416,-0.792,-1.1,0.914,2.63,-0.0947,3.3,-0.0324,2.32
ATATGTAGGTTAAGGGTCATCCAGGTTGGTTCGC,4.92,5.03,2.83,4.66,1.61,6.89,12.2,10.6,11.2,12.3,7.61,8.22,4.43,2.04,4.33,5.87,2.5,6.77,2.63,3.99
CGTCAAAGTTCAAGGTAACGTTACAGAAAGCAGC,6.48,5.5,3.04,3.64,1.12,4.78,4.55,5.04,2.28,4.37,1.03,2.42,0.621,1.08,3.53,4.49,3.12,3.46,2.12,5.26
ACAAGCAGGCCAAGGGTCACTCAAGATTAGTCCG,2.26,2.92,0.0513,2.56,-0.322,4.58,8.28,7.67,6.24,7.51,1.27,3.95,0.299,-0.852,2.21,3.26,-0.154,4.08,0.779,3.47
CAAACTAGGTCAAGAGGCCAAAGTCCGCTTCCCG,3.54,2.84,0.509,1.81,-0.0945,4.7,7.87,6.59,4.48,6.47,8.03,8.06,1.13,0.602,1.8,1.56,0.34,2.68,0.79,3.93
CCTAGCTGGCCAATCTGGGTCACTCAAGGCTTGA,0.656,0.35,-0.714,0.665,-1.32,2.6,1.43,1.89,-0.389,1.26,3.93,4.25,-0.85,-1.11,-0.162,0.708,-0.934,1.02,-1.02,1.09
